# Hit rate of the full screen: of about 380,000 compounds, about 4,000 (1.1%) were called active. A call without a number means that no potency is given here. Not shown: some 3% with an inconclusive outcome. Calls come from the whole dose curve; as a rule, active = well fitted activation curve with a large enough effect; inconclusive = small, poorly fitted or top-dose-only effect; inactive = no such curve, though single readings can be large or run the other way. Many of the other results were omitted from the sample, so actives are more common in it than they were.
# Assay: qHTS Assay to Identify Small Molecule Activators of BRCA1 Expression; note: nearly all actives have a fitted effect of over 80% in size
# Settings: MCF7-BRCA1-FFLuc reporter, luminescence, 48 h; series mostly up to 46.1 µM
# Method in brief: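 Luminescence from a BRCA1-driven firefly luciferase in MCF7 cells was read after 48 h compound exposure at 37 C. Data normalized against DMSO and a 10microM genistein activation control, then curve-fitted across the titration.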
# Potency is the fitted concentration of half-maximal effect.
row,Compound,Potency
1,O=c1c(-c2ccccc2)coc2cc(O)ccc12,12.6 µM (active)
2,CCOC(=O)Cn1c(=O)n(-c2ccccc2OC)c2nc(-c3cccc(F)c3)nc(C(N)=O)c21,inactive
3,C/C=C/NNC(=O)Cc1ccc(OC)cc1,inactive
4,COc1cc(OC)c(OC)cc1/C=C1\C=Cc2ccccc21,inactive
5,C=CCNC(=O)c1ccc2nc(-c3ccco3)c(-c3ccco3)nc2c1,inactive
6,Cc1ccc(-c2nn3c(=O)cc(CN4CCN(C(=O)Nc5cccc(C(F)(F)F)c5)CC4)nc3s2)cc1,inactive
7,CCC(=O)Nc1ccc(C(=O)Nc2cc(C)on2)cc1,inactive
8,Cc1nc(-c2ccccc2)sc1C(=O)/C=C/N(C)C,11.2 µM (active)
9,CC(C)CC(=O)NC(=S)Nc1ccc(F)cc1F,inactive
10,CCCCOc1ccc(C(=O)NO)cc1,inactive
11,CCn1cc2nc(SCc3ccccc3Cl)n(CCc3ccccc3)c(=O)c2n1,inactive
12,CCOC(=O)c1cccc(NS(=O)(=O)c2cn(C)c(C)n2)c1,inactive
13,O=C(Nc1cccc2cccnc12)C(F)(F)F,inactive
14,COc1ccc2nc(SCC(=O)Nc3c(C)cc(C)cc3C)[nH]c2c1,inactive
15,O=C(COC(=O)Cc1ccc(Cl)cc1Cl)NCc1ccco1,inactive
16,CCN(CC)C(=O)CSc1nnc(-c2ccc(S(=O)(=O)NCc3ccccc3Cl)cc2)o1,inactive
17,COc1cccc(CNC(=O)C(NS(=O)(=O)c2ccc3nc(C)sc3c2)C(C)C)c1 (stereo not drawn),inactive

row,Compound,Potency
1,Cc1ccc(C)c(NC(=S)NNC(=S)Nc2ccc(C(C)C)cc2)c1,inactive
2,CCc1ccc(NC(=O)N[C@H](C(=O)O)C(C)CC)cc1 (stereo partly drawn),inactive
3,CCOc1ccc(OCC)c(NS(=O)(=O)c2ccc3[nH]c(=O)ccc3c2)c1,inactive
4,COC(=O)[C@@H](NC(=O)NCc1cccc(OC)c1)C(C)C,inactive
5,CCc1nnc(NC(=O)c2cccs2)s1,12.6 µM (active)
6,COCc1cc(C)n(CC(=O)NCC2CCCO2)c(=O)c1C#N (stereo not drawn),inactive
7,CCc1ccccc1NC(=O)c1cc(-c2ccc3c(c2)OCO3)on1,inactive
8,CCc1ccc(C(=O)COC(=O)c2ccco2)cc1,inactive
9,COc1ccc(NC(=O)COC(=O)c2n[nH]c3ccccc23)c(OC)c1,inactive
10,COc1ccc(Cl)cc1NC(=O)CSc1nc(-c2cccs2)cc(C(F)(F)F)n1,inactive
11,O=C(CCNC(=O)c1ccccc1)NN=Cc1ccc(Br)o1,inactive
12,Cc1ccc(CNS(=O)(=O)c2ccc(C(=O)N(C)C)s2)cc1,inactive
13,Cc1ccc(/C=N/NC(=O)CSc2nc3ccccc3o2)cc1,11.2 µM (active)
14,Cc1ccc(S(=O)(=O)n2nc(C)c(S(=O)(=O)N3CCCCCC3)c2C)cc1,inactive
15,O=C(Nc1cccnc1Cl)c1cc(-c2ccccc2O)on1,8.91 µM (active)
16,COc1ccc(Cn2c(C)c(C)c(C#N)c2NC(=O)Nc2ccc(F)cc2)cc1,inactive

# Reference: PubChem BioAssay AID624202 (National Center for Advancing Translational Sciences (NCATS), 2012)
